Results: PubChem BioAssay AID1671193 (National Center for Advancing Translational Sciences (NCATS), 2021)
Screen size: about 150,000 compounds; about 180 (0.12%) were called active. Entries that show only a call come without a potency. Roughly 6% stayed inconclusive and do not appear here. For the sample, actives were picked, then their nearest neighbours and some compounds at random. Values without a mark were called inactive. Calls follow the shape of the dose curve; as a rule, active = well fitted cell-killing curve with a large enough effect; inconclusive = small, poorly fitted or top-dose-only effect, or effect the other way; inactive = flat fitted curve, though single readings scatter.

experiment: GF-AFC viability counterscreen for inhibitors of alpha-synuclein gene (SNCA) expression; details: HEK-293-SNCA-luc viability, GF-AFC fluorescence, 24 h; series mostly up to 57.1 µM; also: nearly all actives have a fitted effect of over 30% in size
Source text: Assay Submitter (PI): Daniel R. Scoles Ph.D.
Department of Neurology, University of Utah, Salt Lake City, Utah
Accumulation of alpha-synuclein is a main underlying pathological feature of Parkinson's disease (PD) and alpha-synucleinopathies, for which lowering expression of the alpha-synuclein gene (SNCA) is a potential therapeutic avenue. Using a cell-based luciferase reporter of SNCA expression we performed a quantitative high throughput screen (qHTS) of 155,885 compounds in dose response. The screening assay was generated using genome editing to insert the luciferase gene downstream and in frame of the SNCA gene in HEK-293 cells (1). A viability counterscreen using GF-AFC was used to eliminate cytotoxic and false positive compounds. After in silico analysis (clustering, removal of frequent hitter nuisance chemotypes), inhibitor compounds from the primary screen were selected for follow up and re-tested at 11-doses in the SNCA-luc cells (luciferase and GF-AFC confirmation), and in CMV-luc expressing cell line to flag general transcriptional repressors.
Described herein are the results of the GF-AFC viability counterscreen for SNCA inhibitors; inactivity (no decrease in fluorescence signal, not cytotoxic) is the desired output for this assay.
1. Dansithong, W., Paul, S., Scoles, D. R., Pulst, S. M., and Huynh, D. P. (2015) Generation of SNCA Cell Models Using Zinc Finger Nuclease (ZFN) Technology for Efficient High-Throughput Drug Screening. PLoS ONE 10, e0136930.
SEQUENCE No. (e.g., 1, 2, 3, etc.); […] (e.g., Cells, Incubation, Reagent, etc.); VALUE; DESCRIPTION
1; Cells; 4 uL; Dispense 1500 HEK-293-SNCA-luc cells/well into Greiner 1536-well white / solid bottom tissue culture treated plate. The plate was covered with metal lids with gas-exchange holes.
2; Incubate; 24 hours; Incubate at 37C, 5% CO2, 95% RH.
3; Compounds; 23 nL; Compounds and controls were transferred via a Kalypsys Pin Tool (Wako USA) equipped with a 1536-slotted pin array. The plate was covered with metal lids with gas-exchange holes.
4; Incubate; 24 hours; Incubate at 37C, 5% CO2, 95% RH.
5; Dispense; 1 uL; Dispense Gly-Phe-7-amino-4-trifluoromethylcoumarin (GF-AFC, prepared at 125 uM in PBS) was added. The plate was covered with metal lids with gas-exchange holes.
6; Incubate; 30 min; Incubate at 37C, 5% CO2.
7; Detector; Fluorescence; Measure fluorescence with ViewLux microplate reader (PerkinElmer) equipped with 405/10 excitation and 540/25 emission filters.
8; Dispense; 3 uL; Dispense ONE-Glo ([…]) lucifase detection reagent was added to each well. Plates were covered with metal lids with gas-exchange holes.
9; Incubate; 15 min; Incubate at room temperature.
10; Detector; Luminescence; Measure luminescence with ViewLux microplate reader (PerkinElmer) equipped with clear filters.
NOTES (numbers refer to sequence above)
1; HEK-293-SNCA-luc were cultured and suspended in phenol-red free DMEM (4.5 g/L glucose, 25 mM HEPES, cat #21063 (Thermo)).
3; Compounds were added to the assay plate in an 11-point intra plate dose response, 1:3 titration in DMSO with a final concentration range of […]. Vehicle-only plates, with DMSO being pin-transferred to every well, were inserted at the beginning of screening runs to confirm expected assay performance. Activity was normalized to wells containing medium only (-100% activity, full inhibition) and SNCA-luc cells treated with DMSO vehicle control (0% activity), contained on the same plate as test samples.
10; Signals were analyzed, and dose-response curves were fit using the Hill equation. Compounds in curve classes -1.1, -1.2, -2.1, -2.2 in the SNCA-luc assay were considered active. Compounds were eliminated from further consideration if also active (curve class -1.1, -1.2, -1.3, -1.4, -2.1, -2.2, -2.3, -2.4) in the GF-AFC cytotoxicity assay.
Potency is read from the fitted curve at half-maximal effect.

Row | SMILES | Potency | activity change, negative = cytotoxicity
1 | CN(C)C[C@@H]1CN(Cc2cccnc2)C[C@H]1NC(=O)Cc1cccc(F)c1 | inactive | 
2 | CC1(CCCCc2ccccc2)COc2ccc(C(=O)N3CCNC(=O)C3)cc2N1 (configuration not stated) | inactive | 
3 | Cc1ccccc1N(C)C1CN(C(=O)OC(C)(C)C)C1 | inactive | 
4 | NCc1ccccc1-c1cccc(C(F)(F)F)c1 | inactive | 
5 | COc1ccc2cc(CN3CCNC(=O)C3C)c(-c3cccs3)nc2c1 (configuration not stated) | inactive | 
6 | O=C(NCC1CC1)c1coc(COc2ccc3c(c2)C(c2cccc(F)c2)N(C(=O)C2CC2)CC3)n1 (configuration not stated) | inactive | 
7 | CCCCN(CC#Cc1ccccc1)C(=O)c1cc(=O)n(C)c(=O)n1C | inactive | 
8 | COc1cccc([C@@H]2CN(C(=O)CCCn3cnnn3)C[C@H]2C(=O)O)c1 | inactive | 
9 | COc1ccc(-n2c(=O)c(C(=O)Nc3ccccc3Cl)nc3cccnc32)cc1 | inactive | 
10 | COc1ccc(S(=O)(=O)N2CCC3(CCC(=O)N(CC4CC4)CC3)CC2)cc1 | inactive | 
11 | O=C(CCC1CCN(S(=O)(=O)c2ccccc2)CC1)NCCc1ccccc1 | inactive | 
12 | COc1ccc(CN2CC(Oc3ccc(F)c(F)c3)C2)cc1 | inactive | 
13 | O=C1[C@H]2CN(Cc3ccccc3F)C[C@H]2C(=O)N1CCN1CCc2ccccc2C1 | inactive | 
14 | CSc1oc(-c2cccs2)nc1S(=O)(=O)c1ccc(Br)cc1 | inactive | 
15 | Cn1ccnc1CNCC1(COc2ccc(C(F)(F)F)cn2)C[C@@H](O)[C@@H](O)C1 (some centres not stated) | inactive | 
16 | CCc1cccc(NC(=O)N2[C@@H]3CC[C@H]2CC(NC(=O)c2ccc(F)cc2)C3)c1 (some centres not stated) | inactive | 
17 | COc1ccccc1CN1C(=O)COC[C@@H]1[C@H](O)c1ccc(NC(=O)c2ccc(C#N)cc2)cc1 | inactive | 
18 | O=C(Cc1cccc(F)c1)N1CCC2(CCC2N2CCOCC2)CC1 (configuration not stated) | inactive | 
19 | CC(C)Cn1c(=O)c(C(=O)NCc2ccccc2Cl)nc2cccnc21 | inactive | 

Row | SMILES | Potency | activity change, negative = cytotoxicity
20 | O=C1Nc2ccccc2CC12CCCN2Cc1ccccc1 (configuration not stated) | inactive | 
21 | COc1ccc(CNC(=O)C2CCN(c3cc(C(F)(F)F)nc(C)n3)CC2)cc1 | inactive | 
22 | COc1ccc(S(=O)(=O)N2CCC(n3cnnc3-c3ccccc3)CC2)cc1Cl | inactive | 
23 | O=C(NC1CCN(c2ccnc3ccnn23)C1)c1ccccc1F (configuration not stated) | inactive | 
24 | Cc1cccc(OCC2CCCN(c3ncncn3)C2)c1 (configuration not stated) | inactive | 
25 | O=C(c1ccc2c(c1)OCO2)N1CCC2(CC1)NC(=O)N(c1ccccc1)N2 | inactive | 
26 | O=C(c1ccc(C(F)(F)F)cc1)N1CCCC(C(=O)N2CCC(c3nc4ccncc4[nH]3)C2)C1 (configuration not stated) | inactive | 
27 | O=C(CCCc1c[nH]c2ccccc12)N1CCC2(CC1)CC(CCOCC1CC1)CCO2 (configuration not stated) | inactive | 
28 | COCCC(=O)N1CCCCCCNC(=O)[C@@H]2CCCC[C@@H]21 | inactive | 
29 | CN(C)c1cccc(-c2cnc(Nc3ccc(N4CCOCC4)cc3)c3c2CCO3)c1 | inactive | 
30 | O=C(Cc1ccc(F)cc1)N1CCC(n2cc(-c3nc(-c4ccccc4)no3)nn2)CC1 | inactive | 
31 | COc1cc(CNCCOc2ccccc2)ccc1OCC(O)CN1CCOCC1 (configuration not stated) | inactive | 
32 | Cc1noc2c(Nc3ccc(Cl)cc3)cc(-c3cccnc3)nc12 | inactive | 
33 | COCCN1C(=O)CS(=O)(=O)C12CCN(C(=O)c1ccc(C)s1)CC2 | inactive | 
34 | COc1ccc(NC(=O)c2nc3sccn3c2-c2cccnc2)cc1 | inactive | 
35 | O[C@@H]1C[C@@H](c2nc(-c3ccc4c(c3)OCO4)no2)N(Cc2ccc(-c3ccccn3)cc2)C1 | inactive | 
36 | Cc1ccc(C(=O)N2CCC(C(=O)N3CCC(c4nc5ncccc5[nH]4)CC3)C2)cc1 (configuration not stated) | inactive | 
37 | CCN(CC)CCCCNc1ncc2cc(-c3c(Cl)cccc3Cl)c(NC(=O)NC(C)(C)C)nc2n1 | 15 µM (active) | 
38 | O=C(O)CCNC(=O)Cn1nc2c(cc1=O)CCCC2 | inactive | 

Row | SMILES | Potency | activity change, negative = cytotoxicity
39 | c1cnc2nc(C3CCN(C4CCCCC4)C3)[nH]c2c1 (configuration not stated) | inactive | 
40 | CCNC(=O)N1CCCC1c1noc(CCC(=O)NC2CCCC2)n1 (configuration not stated) | inactive | 
41 | FC(F)(F)c1ccc(CN2CCCC3(CC(c4ccccc4)=NO3)C2)cc1 (configuration not stated) | inactive | 
42 | O=C(C1CCCC1)N1C[C@@H](CO)[C@H](c2ccncc2)C1 | 20 µM (active) | 
43 | CCOC(=O)C1CCCN(C(=O)c2c(C)oc3c2CN(Cc2ccc(C)cc2)CC3)C1 (configuration not stated) | inactive | 
44 | COC(=O)N1CCC(C(=O)N2CCC3(CC2)CC(=O)Nc2ccccc2O3)CC1 | inactive | 
45 | OC1CN(Cc2ccccc2)CCN(C2CCN(c3ccccc3F)CC2)C1 (configuration not stated) | inactive | 
46 | Cc1nc(N2CCCCC2)ncc1C(=O)N1CCC2(CCCNC2=O)C1 (configuration not stated) | inactive | 
47 | O=C(C1CCN(c2nc(-c3ccccc3)nc3c2CCC3)CC1)N1CCC[C@H]1CO | inactive | 
48 | COc1ccc(C)cc1NC(=O)Nc1cccc(-c2ccc(N3CCCCC3)nn2)c1 | inactive | 
49 | COc1cccc(-c2cc(C3CCN(C(=O)Nc4ccccc4C)CC3)[nH]n2)c1 | inactive | 
50 | CCOC(=O)c1cccc(NC(=O)c2ccc3c(c2)N(C)C2CCCCN2C3=O)c1 (configuration not stated) |  | 4.91% [at 12.5 µM]
51 | Cc1ccc(CSc2oc(-c3cccs3)nc2S(=O)(=O)c2ccc(C)cc2)cc1 | inactive | 
52 | Cc1cccc(-c2nc3ccc(C(=O)N4C(C)CCCC4C)cc3o2)n1 (configuration not stated) | inactive | 
53 | CC(C)Oc1ccc(CN2CCCC(COc3ccccc3C(=O)N3CCCC3)C2)cc1 (configuration not stated) | inactive | 
54 | Cc1ccc(NC(=O)c2nc(S(=O)(=O)Cc3cccc(C)c3)ncc2Cl)cc1 | 28.2 µM (active) | 
55 | O=C(NCc1ccc(F)cc1)C1CCCN(c2ccnc3ccnn23)C1 (configuration not stated) | inactive | 
56 | Cc1ccc(-c2noc([C@@H]3Cc4nc[nH]c4CN3Cc3cccc(C#N)c3)n2)cc1 | inactive | 
57 | O=C1[C@@H]2C[C@@H](CN2Cc2ccc3ccccc3n2)Oc2ccccc2N1Cc1ccccc1 | inactive | 
